High-throughput results (PubChem)
A selection: hits, their analogues and other compounds. The true share with any hit is near 2.9%.
Pol beta inh – qHTS Assay for Inhibitors of DNA Polymerase Beta; P06746; Pol beta primer extension/strand displacement, fluorescence kinetic; Potency, µM (highest dose often 114 µM), most hits filed as inhibitors; 340,000 compounds, 1.3% hits
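10 nM enzyme + cpd, 15 min RT; start with substrate 50 nM final; read 0 min and after 10 min RT. Corrected, normalized data; 4-parameter Hill curve fit.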
POLK inh – qHTS for Inhibitors of Polymerase Kappa | purified Pol kappa, fluorescent DNA synthesis assay, 10 min | Potency, µM (top dose mostly 107 µM), actives largely listed as inhibitors | 400,000 compounds, 0.53% hits | AID 588579, 2011
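Here, compound and 10 nM enzyme are combined for 15 min at room temperature; adding 50 nM substrate (final) starts DNA synthesis, tracked by fluorescence at 0 and 10 min against buffer-only wells.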
PI5P4Ka inh – qHTS for Inhibitors of phosphatidylinositol 5-phosphate 4-kinase (PI5P4K); Phosphatidylinositol 5-phosphate 4-kinase type-2 alpha (Homo sapiens), P48426; PI5P4Kalpha enzyme, ADP-Glo luminescence, 60 min; active compounds read low; max response, %; 330,000 compounds, 1.2% hits; AID 652105, 2013; active means max response of -50% or lower; inconclusive means between -30% and -50%; inactive means -30% or higher; further: value at the top dose of about 77 µM
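Reactions run in 0.038 M HEPES pH 7.4, 0.28 mM EGTA, 0.1% CHAPS and 5% DMSO, with PI5P4Kalpha, substrate, compound and 5 microM ATP final, one hour at room temperature. Readout is ADP-Glo luminescence.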
ALOX12 inh – Primary qHTS assay for inhibitors of human arachidonate 12S-lipoxygenase (ALOX12): Round 2 | Polyunsaturated fatty acid lipoxygenase ALOX12 (Homo sapiens), P18054 | purified 12hLO, xylenol orange hydroperoxide absorbance | Potency, µM (highest dose often 108 µM), hits mostly inhibitors | 580,000 compounds, 1.1% hits | AID 1671190, 2021
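Hydroperoxide product was detected by ferrous iron/xylenol orange as the 573 to 405 nm absorbance ratio. Arachidonic acid at 40 uM (final) was turned over for 30 min at room temperature by 150 nM human 12hLO, pH 7.0 Hepes buffer, after 15 min compound preincubation.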
POLH inh – qHTS for Inhibitors of Polymerase Eta; AID 588591, 2011; DNA polymerase eta (Homo sapiens), Q9Y253; recombinant Pol eta, fluorescent DNA replication assay; Potency, µM (doses to about 114 µM), usual class: inhibitors; 390,000 compounds, 1.2% hits
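Fluorescent replication assay: 50 nM final substrate added after a 15 min room-temperature compound preincubation with 10 nM enzyme. Signal taken at 0 min and again at 10 min.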
POLI inh – qHTS for Inhibitors of Polymerase Iota; Potency, µM (series often up to 115 µM), usual class: inhibitors; DNA polymerase iota (Homo sapiens), Q9UNA4; Pol iota fluorescent replication assay, 10 min; AID 588590, 2011; 390,000 compounds, 1% hits
Target sequence (Q9UNA4 whole entry, looked up): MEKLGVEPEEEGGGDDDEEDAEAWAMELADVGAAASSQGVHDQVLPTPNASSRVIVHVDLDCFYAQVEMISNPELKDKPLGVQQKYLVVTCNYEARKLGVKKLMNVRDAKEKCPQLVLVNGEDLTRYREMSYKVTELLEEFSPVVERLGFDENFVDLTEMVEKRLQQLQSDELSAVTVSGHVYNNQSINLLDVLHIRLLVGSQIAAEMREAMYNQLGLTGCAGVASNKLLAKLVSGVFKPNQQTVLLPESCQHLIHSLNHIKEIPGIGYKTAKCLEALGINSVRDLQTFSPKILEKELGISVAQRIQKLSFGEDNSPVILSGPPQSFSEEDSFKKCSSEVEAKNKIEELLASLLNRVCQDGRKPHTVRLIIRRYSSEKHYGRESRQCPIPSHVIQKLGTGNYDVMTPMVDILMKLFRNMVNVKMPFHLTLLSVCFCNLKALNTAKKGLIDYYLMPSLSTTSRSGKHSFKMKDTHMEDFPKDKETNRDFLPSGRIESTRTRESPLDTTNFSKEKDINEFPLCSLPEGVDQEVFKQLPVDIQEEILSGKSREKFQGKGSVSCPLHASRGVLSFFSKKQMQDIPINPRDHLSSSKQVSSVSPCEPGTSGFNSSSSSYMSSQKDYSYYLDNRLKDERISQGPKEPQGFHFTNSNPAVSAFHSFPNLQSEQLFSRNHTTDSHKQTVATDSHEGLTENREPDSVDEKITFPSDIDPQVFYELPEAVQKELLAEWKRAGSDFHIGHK
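Pol iota at 10 nM preincubated 15 min with compounds at room temperature; reaction started with fluorescent substrate, 50 nM final. Fluorescence read kinetically at 0 and 10 min; buffer-only wells as negative control.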
Of the large screens only hits and unclear results are named; the others gave an inactive call. Unless noted, the call rests on the fitted dose curve; in most records, active means well fitted inhibition curve with a large enough effect; inconclusive means small, poorly fitted or top-dose-only effect, or another doubt; inactive means no such curve, though single readings can be large or run the other way.

Clc1ccc(N2CCN(Cc3ccco3)CC2)cc1	ALOX12 inh 0.631µM
Fc1ccc(Nc2ccnc(-c3ccccc3C(F)(F)F)n2)cc1	ALOX12 inh inconclusive (no result: Pol beta inh, PI5P4Ka inh, POLH inh, POLI inh)
CN(Cc1ccccc1)C(=O)c1csc([C@@H]2C[C@H](O)[C@@H](CO)O2)n1	none (no result: Pol beta inh, POLK inh, POLH inh, POLI inh)
CN(C)c1ncnc2sc3c(c12)CCN(Cc1ccco1)C3	none (no result: Pol beta inh, POLK inh, PI5P4Ka inh, POLH inh, POLI inh)
Fc1ccc(-c2ccnc3nc(-n4cccc4)nn23)cc1	Pol beta inh inconclusive, POLI inh 79.4µM (no result: PI5P4Ka inh)
O=C(Nc1ccc(Oc2ccccc2)cc1)C1CCCO1 (centres undefined)	Pol beta inh 79.4µM (no result: PI5P4Ka inh)
CCC(=O)Nc1ccc2ccccc2c1	none
Clc1cccc(-n2nnnc2-c2ccccc2)c1	none (no result: Pol beta inh, POLK inh, PI5P4Ka inh, POLH inh, POLI inh)
Cc1c(C(=O)CSc2nnc(C3CC3)n2C2CC2)sc2ccccc12	none (no result: Pol beta inh, POLK inh, PI5P4Ka inh, POLH inh, POLI inh)
Oc1c(N=Nc2nn[nH]n2)ccc2ccccc12	PI5P4Ka inh -81.6, ALOX12 inh inconclusive (no result: Pol beta inh, POLK inh, POLH inh, POLI inh)
Cn1c(-c2csc(-c3ccccc3)n2)n[nH]c1=S	ALOX12 inh 31.6µM
CCOC(=O)C1=C(C)N(CCCC(=O)O)C(=O)NC1C(CC)CC (centres undefined)	PI5P4Ka inh -57.6 (no result: Pol beta inh)
CCOC(=O)c1sc2nc3c(SCCC#N)cc(C(=O)c4cc(F)ccc4O)cn3c(=O)c2c1C	none
COC(=O)C1=C(C)N(CCCC(=O)O)C(=O)NC1c1ccc(OC)cc1 (centres undefined)	PI5P4Ka inh -61.9 (no result: Pol beta inh)
COc1ccccc1NC(=O)Cn1c(=O)n(-c2cccc(C)c2)c(=O)c2c1cc(C)n2C	none (no result: Pol beta inh, POLK inh, PI5P4Ka inh, POLH inh, POLI inh)
Fc1cccc(CSc2nc3ncc(Cl)cc3[nH]2)c1	Pol beta inh 35µM, POLI inh 71µM
COC(=O)CCC(=O)OC1(C)C(=O)C2=CN(c3ccc(OC)cc3)C(c3ccc(OC)cc3)=CC2=C(Br)C1=O (centres undefined)	PI5P4Ka inh inconclusive, POLI inh inconclusive (no result: Pol beta inh, ALOX12 inh)
S=C(NCc1ccc(Cl)cc1Cl)NC1CCCCC1	ALOX12 inh 39.8µM, POLH inh inconclusive
NC(CCc1ccccc1)c1ccccc1 (centres undefined)	none (no result: Pol beta inh, POLK inh, PI5P4Ka inh, POLH inh, POLI inh)
COc1ccccc1N1CCN(CCN2C(=O)C3CCCCN3C2=O)CC1 (centres undefined)	ALOX12 inh 12.6µM
CC(C)c1nnc2ccc(NCc3ccc(Cl)cc3)nn12	none (no result: Pol beta inh, POLK inh, PI5P4Ka inh, POLH inh, POLI inh)
Cc1nc(-c2cccc(NC(=O)C(C)Oc3ccccc3)c2)cs1 (centres undefined)	POLH inh 28µM, POLI inh inconclusive
CC(C)OC(=O)CC(NC(=O)c1cccc(CS(C)(=O)=O)c1)c1ccccc1 (centres undefined)	none (no result: Pol beta inh, POLK inh, PI5P4Ka inh, POLH inh, POLI inh)
CCOCCCn1c(=N)c(C(N)=S)cc2c(=O)n3cccc(C)c3nc21	POLI inh inconclusive (no result: PI5P4Ka inh)
CCOC(=O)CCc1c(C)nc2cc(-c3cc(OC)cc(OC)c3)[nH]n2c1=O	Pol beta inh 28µM (no result: PI5P4Ka inh)
COc1cc(/C=C/c2nc(C#N)c(NCCN3CCOCC3)o2)cc(OC)c1OC	none (no result: Pol beta inh, POLK inh, PI5P4Ka inh, POLH inh, POLI inh)
FC(F)(F)c1ccc(Cl)c(N/N=C/c2ccc(Cl)cc2Cl)c1	ALOX12 inh 40µM (no result: Pol beta inh, POLK inh, PI5P4Ka inh, POLH inh, POLI inh)
CC1=Nc2ccccc2/C1=C/c1sc(=N)n(-c2nccs2)c1O	PI5P4Ka inh -70 (no result: ALOX12 inh)
Cc1ccc(C(=O)/C=C/c2ccc(C#N)cc2)o1	none (no result: Pol beta inh, POLK inh, PI5P4Ka inh, POLH inh, POLI inh)
Cc1nc2ccccn2c1-c1ccnc(=S)[nH]1	Pol beta inh inconclusive, PI5P4Ka inh inconclusive, ALOX12 inh 15.8µM
O=C(Cc1n[nH]c(=O)c2ccccc12)NCC(=O)N1CCN(Cc2ccccc2)CC1	none (no result: Pol beta inh, POLK inh, PI5P4Ka inh, POLH inh, POLI inh)
